Sampled rows, rich in hits. Any-hit rate of the full collection: about 4.2%.
DAX1 StAR inh: blocks DAX1 repression of SF-1 activated StAR promoter. HEK293T StAR-luciferase reporter, SF-1/DAX-1 repression relief. inhibition, % at 6.8 µM. hit rate 1.1% among 370,000;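 active = inhibition above the mean over all tested compounds plus 3 SD, cut at about 3.6% in these data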;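 note: 0% = DAX-1 cells with DMSO and 100% = cells lacking DAX-1 with DMSO; higher inhibition means more luminescence from relief of DAX-1 repression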
hcDAF-12 act: H. contortus DAF-12 activation, primary screen; HEK293 hcDAF-12 lit1-tk-luc reporter, luminescence; 0% DMSO, 100% Δ7-dafachronic acid; activation, % at 6.8 µM; AID 652067; hit rate 1.4% among 370,000;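 active = activation above the mean of all tested compounds plus 3 SD, cut at about 5.5% in these data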;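 note: 100% = response to 3 µM Δ7-dafachronic acid high control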
hgDAF-12 ag: hgDAF-12 agonism, primary luciferase screen; HEK293 GAL4-hgDAF12 UAS-luciferase reporter, agonist luminescence; normalized to butyrate control; activation, % at 6.8 µM; hit rate 1.8% among 370,000;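 active = activation above a cutoff set at the mean of all screened compounds plus 3 SD, cut at about 10% in these data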;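 note: 0% = DMSO wells and 100% = sodium butyrate wells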
ssDAF-12 act: activators of S. stercoralis DAF-12 nuclear receptor; HEK293 ssDAF-12/GRIP1 lit1-tk-luc reporter, luminescence; % of 3 µM dafachronic acid response; activation, % at 6.8 µM; hit rate 1% among 370,000; AID 652126;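 active = activation above the mean over all tested compounds plus 3 SD, cut at about 0.9% in these data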;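 note: 0% = DMSO-only wells and 100% = 3 µM delta7-dafachronic acid wells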
SMARCA2 act: activators of SMARCA2 function. MG213 cells, MMTV-luciferase reporter, dexamethasone, overnight. AID 652017. activation, % at 9.1 µM. hit rate 1% among 370,000; in the data active = activation above about 7.8%;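 note: 0% = vehicle wells and 100% = reference activator wells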
SMARCA2 act conf: confirmation of SMARCA2 (BRM) function activators; hit rate 30% among 3,500; MG213 cells, MMTV-luciferase with dexamethasone, luminescence, overnight; MG213 cells expressing E1A, Rb sequestered; DMSO wells 0%, reference activator 100%; activation, % at 9.1 µM; shares compounds with SMARCA2 act; AID 652260;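 active = activation above its plate's cutoff, the mean activation of tested wells plus 3 SD, cut at about 7.9% in these data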
VP16 Luc act: activates GAL4-VP16 luciferase, flagging SMARCA2 activator hits; hit rate 41% among 3,500; activation, % at 9.1 µM; shares compounds with SMARCA2 act; HEK293 GAL4-VP16 pG5luc reporter, luciferase luminescence; scaled: DMSO wells 0%, SAHA wells 100%; AID 686939;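 active = activation above the solvent-only control well mean plus 3 SD, averaged across control plates, cut at about 5.2% in these data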
* hit, by the source's call; nt = not tested or not shown.

SMILES	DAX1 StAR inh	hcDAF-12 act	hgDAF-12 ag	ssDAF-12 act	SMARCA2 act	SMARCA2 act conf	VP16 Luc act
COc1ccc2c(c1)CN1C(=O)N(CCc3ccccc3)S(=O)(=O)CC21 (stereo unspecified)	0.8	1.2	4.8	-0.6	1.4	nt	nt
COc1ccc(-c2csc(C(O)c3ccc(F)cc3)n2)cn1 (stereo unspecified)	0.3	0.3	3.6	0.8	8.1*	2.0	2.0
COc1ccc(OCc2cc(C(=O)N3CCCCCCC3)no2)c(Cl)c1	1.8	0.7	5.7	0.3	1.1	nt	nt
COc1ccc(-c2cc(C(F)(F)F)nc(-n3cc(Cl)cn3)n2)cc1	-0.3	-3.2	0.0	-1.2	8.5*	1.6	-0.1
CCOc1ccccc1-c1nc(-c2ccc(C)nc2OC)no1	2.1	-0.6	4.9	-0.7	8.8*	14.7*	8.0*
COc1cccc(CO[C@H]2C=C[C@@H](c3ccccc3)O[C@@H]2COC(C)=O)c1	-0.5	1.4	0.7	-0.8	-2.3	nt	nt
ClC(Cl)(c1nnnn1-c1ccccc1)c1nnnn1-c1ccccc1	-0.3	0.7	-3.2	-1.3	23.6*	-4.2	-0.8
CC(=O)Nc1nc(=O)c2ccccc2s1	0.2	-0.1	-1.6	-1.6	8.3*	1.0	2.1
Cc1cc(C)nc(Nc2ccccc2Cl)n1	1.4	3.4	7.9	-0.4	12.4*	1.6	1.3
CCOC(=O)N1CCN(C(=O)C[C@@H]2C(=O)N3CCCC4=C3[C@@]2(C(=O)OC)CCCC4)CC1	-1.3	-1.8	2.3	-1.1	0.2	nt	nt
CC(=O)Nc1ccc2nc(NC(=O)CS(=O)(=O)c3ccccc3)sc2c1	0.6	0.7	2.2	-0.3	4.7	nt	nt
CCOc1cc(OCC)cc(C(=O)N2CCC[C@H]2C(=O)N2CCC[C@H]2C(=O)NCc2ccc(F)cc2F)c1	0.8	-1.4	0.0	-0.8	-5.8	nt	nt
O=C(Cc1ccccc1Cl)Nc1cc(S(=O)(=O)N2CCOCC2)ccc1N1CCOCC1	0.4	1.5	2.5	-0.5	8.0*	4.5	0.4
CCc1nc(C)cc2c1sc1ccccc12	-0.2	-0.3	0.4	-0.6	10.0*	11.0*	1.0
COc1ccc(/C=N/NC(=O)c2cccc(Br)c2)cc1CN1CCOCC1	0.1	-1.6	0.7	-1.3	-0.5	nt	nt
O=C(N/N=C/c1ccco1)Nc1ccccc1	3.1	0.6	10.1	-0.7	10.5*	3.0	14.1*
C[C@H]1[C@H](c2ccccc2)Oc2cc(Br)ccc2S(=O)(=O)N1Cc1ccc(Cl)cc1	-1.2	-1.5	-0.5	-1.1	6.0	nt	nt
Oc1[nH]c(N=C2N=c3ccccc3=N2)c2ccccc12	-0.7	2.5	1.0	0.6	14.3*	6.9	37.4*
O=C(COC(=O)CN1C(=O)c2ccccc2C1=O)Nc1ccc(S(=O)(=O)N2CCCC2)cc1	-0.5	2.0	0.9	-0.8	9.4*	-5.7	0.5
Cc1cc(OCC(=O)Nc2ccccc2C)no1	0.9	-0.3	2.3	-1.5	3.4	nt	nt
Cc1cc(C)nc(NS(=O)(=O)c2ccc(Br)s2)c1	-0.6	-0.4	-2.4	-1.1	-2.4	nt	nt
O=C(Nc1cccc(F)c1)c1ccccc1-c1ccccc1	-1.0	-0.1	-0.2	-1.7	9.0*	-0.2	-1.1
O=C(COC(=O)c1ccccc1NS(=O)(=O)c1cccs1)NCC12CC3CC(CC(C3)C1)C2	-0.1	-1.7	0.6	-1.3	8.9*	-0.9	1.2
N#Cc1cc2c(nc1SCc1ccncc1)CCC2	1.1	-0.7	6.4	-1.3	11.6*	3.4	4.8
C=CCN=c1sc(C(=O)OC)cc(=O)n1CC=C	-1.5	-2.1	-1.2	-1.6	-0.1	nt	nt
SMILES	DAX1 StAR inh	hcDAF-12 act	hgDAF-12 ag	ssDAF-12 act	SMARCA2 act	SMARCA2 act conf	VP16 Luc act
CC(COc1ccc(C(C)C)cc1)NC(=O)c1ccc(Br)o1 (stereo unspecified)	0.8	-2.3	2.5	-0.5	10.3*	5.6	-0.2
O=C(NCc1ccccc1)OCCN1C(=O)CCC12CCC(c1ccccc1)CC2 (stereo unspecified)	-0.7	-1.2	-4.5	-1.8	-3.4	nt	nt
C=CCN1C(=O)[C@@H](CC(=O)N2CCCC2)[C@]2(C(=O)OC)CCCCC=C12	-0.7	-3.4	-0.5	-1.2	-0.4	nt	nt
CCOc1ccc(CCNC(=O)COC(=O)c2cccc(N(C)C)c2)cc1OCC	2.9	2.0	9.4	0.0	8.1*	2.8	8.7*
COc1ccc(S(=O)(=O)NC(N)=NCCc2ccc(OC)c(OC)c2)cc1	0.0	-0.6	-3.7	0.5	10.3*	0.8	3.6
Cc1cccc(C)c1NC(=O)C1(C)CN(S(C)(=O)=O)CC(=O)N1Cc1cccs1 (stereo unspecified)	0.4	0.4	-1.7	-0.8	3.7	nt	nt
CCN(CC)C(=O)CC[C@H]1CC[C@]2(CCCN(S(=O)(=O)C3CCCCC3)C2)O1	-1.0	-2.1	0.7	-0.8	-1.7	nt	nt
O=C(NCCc1ccccc1)OCc1cn(-c2ccc(Cl)cc2)nn1	2.0	2.6	2.9	-1.2	-1.3	nt	nt
CCCCCn1nnnc1C1(C)CCCC(=O)N1Cc1ccco1 (stereo unspecified)	-0.1	-0.3	1.9	-0.7	-2.4	nt	nt
O=C1c2ccccc2CN1c1ccccc1	0.6	2.4	6.2	-0.9	9.7*	11.2*	9.8*
O=C(OC12CCCN(C1)/C(=C/c1ccccc1)C2)C1CCCCC1 (stereo unspecified)	-0.5	-1.2	-1.3	-1.2	-5.2	nt	nt
COc1cccc(-c2nnc3sc(-c4ccco4)nn23)c1	0.8	-0.6	2.1	-0.8	1.4	nt	nt
CC(C)C[C@H]1COc2cc(F)ccc2S(=O)(=O)N1C	-1.0	-3.6	-2.2	-0.2	-1.6	nt	nt
CC(C)CCNC(=O)C(=O)Nc1ccccc1	3.1	1.5	13.4*	-0.3	9.1*	6.4	7.2*
COc1ccc(OC)c2sc(N(CCN(C)C)C(=O)/C=C/c3cccs3)nc12	-0.1	-3.8	-0.9	-1.1	14.6*	16.6*	-0.1
CCOc1ccc(C(=O)CC(Sc2ccc(C)cc2)C(=O)O)cc1 (stereo unspecified)	-0.4	-0.5	0.5	-1.1	3.9	nt	nt
COc1cc(O)c2c(=O)c3c(OC)c(O)ccc3oc2c1	0.7	0.3	3.3	-0.7	9.7*	9.0*	4.5
COc1cc(OC)c(C(=O)N2CCN(c3ccccn3)CC2)cc1OC	-0.4	-1.0	-1.6	-0.1	3.6	nt	nt
Nc1c(C(=O)Nc2ccc(F)cc2)sc(=S)n1-c1ccccc1F	0.5	0.5	4.1	-1.7	8.4*	0.9	3.4
O=C(NCc1ccccc1)C(=O)Nc1cccc(C(=O)O)c1	2.5	4.7	7.8	-0.2	12.6*	10.0*	11.4*
COC(=O)[C@]12C[C@H](CC(=O)NCc3cccs3)C(=O)N(Cc3cccc4ccccc34)C1=C[C@H](C(C)(C)C)O[C@@H]2C	-1.6	1.7	4.1	-0.9	-1.9	nt	nt
